High-throughput results as filed in PubChem.
FPR binder: human FPR ligand, with FPRL1 counter-screen. FPR-expressing cells, fluorescent ligand binding, flow cytometry. inhibition, % (no concentration beside the values). 24,000 tested, 0.74% active;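 further: 0% = buffer wells and 100% = receptor blocker peptide wells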
Prostate diff: activators of LNCaP prostate cell differentiation; flow cytometry side scatter, 4 d; 24,000 tested, 0.56% active; side scatter shift, % at 10 µM;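 active means side scatter shift above 30%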;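 further: androgen-responsive LNCaP prostate cancer cells in charcoal-stripped serum medium; percent of cells past a gate set so DMSO wells show 10% shift; higher shift means more granular cells and more differentiation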
FPRL1 ligand: ligands of human FPRL1, also counter-screen for FPR ligands; P25090; FPRL1-expressing cells, fluorescent ligand binding inhibition, flow cytometry; inhibition, % (concentration not given with the values); 24,000 tested, 0.3% active; AID 441;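 further: 0% = buffer alone and 100% = receptor blocker peptide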
Target sequence (P25090 whole entry, looked up): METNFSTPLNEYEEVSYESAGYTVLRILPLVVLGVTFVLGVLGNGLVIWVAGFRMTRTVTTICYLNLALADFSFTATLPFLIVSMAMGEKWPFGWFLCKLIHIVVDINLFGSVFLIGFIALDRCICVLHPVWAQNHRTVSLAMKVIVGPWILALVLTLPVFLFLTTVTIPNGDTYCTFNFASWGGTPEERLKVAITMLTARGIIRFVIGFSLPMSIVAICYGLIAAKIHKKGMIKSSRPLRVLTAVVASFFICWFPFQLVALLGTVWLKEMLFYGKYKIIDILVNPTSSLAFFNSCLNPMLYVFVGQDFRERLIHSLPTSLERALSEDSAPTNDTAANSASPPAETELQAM
VLA-4 allo ag: allosterically activates the human VLA-4 integrin; P13612; Jurkat cells, LDV-FITC binding, flow cytometry; activation, % at 10 µM (by protocol); AID 528; 24,000 tested, under 10 active;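 active means fluorescent ligand binding to cells raised by more than 40% of the manganese-induced maximum; inconclusive means compound's own fluorescence above 85% of the ligand control signal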;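 further: 0% = ligand binding without compound and 100% = manganese-stimulated maximal binding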
Autofluor Jurkat: counter-screen for VLA-4 integrin: compound autofluorescence in Jurkat cells | 24,000 tested, 0.61% active | flow cytometry; stronger effect = higher value; 1 = vehicle-only cell background | fluorescence ratio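 (tested at 10 µM compound in the well)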 | AID 576;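 active means fluorescence ratio above 2.44, which is 1 plus 3 SD of all ratios; inconclusive means signal too bright to measure linearly, ratio around 10 or more; inactive means fluorescence ratio below 2.44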;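 further: green fluorescence of cells measured with 488 nm excitation and 530 nm emission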
VLA-4 antagonist: blocks LDV-FITC ligand binding to Mn2+-activated human VLA-4 integrin; P13612; Jurkat cells, LDV-FITC binding with Mn2+, flow cytometry; 100% = Mn2+-driven binding gain fully reversed; inhibition, % at 10 µM (by protocol); 24,000 tested, 0.2% active; AID 529;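 active means inhibition above 50%; inconclusive means compound itself fluorescent, judged against control cell fluorescence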;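 further: 0% = Mn2+ stimulated cells lacking compound and 100% = ligand binding without Mn2+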
Numbers without * were called inactive; ? = inconclusive; . = no result given. An excerpt weighted towards active compounds, which were near 1.9% of everything screened. Unless noted, no stated cut-off is given here; in the data, active means inhibition above about 30%; inconclusive means no clear call, values can overlap the other calls; inactive means below that.

SMILES	FPR binder	Prostate diff	FPRL1 ligand	VLA-4 allo ag	Autofluor Jurkat	VLA-4 antagonist
Cc1nc2c(-c3ccc(F)cc3)c(C)nn2c(C)c1CCC(=O)NC(C)CCc1ccco1 (centres undefined)	44*	5	-6	-6	1.1	11
CCOC(=O)Cc1c(C)nc2c(-c3cccc(Br)c3)c[nH]n2c1=O	-4	.	-4	.	.	.
Cc1c(C(=O)NC2CCCc3ccccc32)oc2ccc(S(=O)(=O)N3CCOCC3)cc12 (centres undefined)	38*	4	8	-5	1.1	4
O=C(CCn1cccc1)NC1CCCc2ccccc21 (centres undefined)	-2	4	-1	3	1.2	6
O=C1c2ccccc2-c2nc3ncnn3c(-c3ccccc3)c21	-2	40*	2	-9	1.4	15
C=CCOc1ccc(C2C(C(=O)c3ccco3)=C(O)C(=O)N2Cc2cccnc2)cc1 (centres undefined)	25	15	25	4	0.97	-36
c1ccc2c(c1)CCCN2c1nc2ccccc2n2cnnc12	-6	4	-6	?	2.6*	?
CCOc1cc(C2C(C(=O)c3ccco3)=C(O)C(=O)N2CCc2ccccc2)ccc1O (centres undefined)	86*	.	-4	.	.	.
Cc1cccn2c(=O)c3cc(C(=O)N(C)C)n(C)c3nc12	-2	13	-2	?	3.1*	?
COc1ccc(C(C)NC(=O)C2C(=O)NC3(C)CC2c2ccccc2O3)cc1 (centres undefined)	2	12	1	-2	0.99	30
COc1ccc2cc3cc(C(=O)NCCN4CCN(c5ccccc5F)CC4)oc3nc2c1	-3	4	-2	?	1.2	?
Cn1cnc2c1c(=O)[nH]c(=O)n2C	8	4	2	-6	0.97	-8
CCCOc1ccc(C2C(C(=O)c3ccco3)=C(O)C(=O)N2CCCn2ccnc2)cc1 (centres undefined)	55*	.	-5	.	.	.
O=C(O)c1ccc2c3c(ncnc13)-c1ccccc1C2=O	0	3	14	4	1.3	1
Cc1cccc(-c2noc(CN(C(=O)c3c(-c4ccccc4Cl)noc3C)C(C)C)n2)c1	-8	6	0	-15	1.1	59*
O=C(O)CCCNc1cc(N2CCC3(CC2)OCCO3)c2noc3c2c1C(=O)c1ccccc1-3	32*	5	73*	?	5.2*	?
COc1ccccc1C1/C(=C(/O)c2ccccc2)C(=O)C(=O)N1CCO (centres undefined)	51*	16	-2	5	0.95	46
CCN1C(=O)/C(=C2\SC(=S)N(CCCOC)C2=O)c2ccccc21	23	.	33*	.	.	.
Cc1oc(-c2ccccc2F)nc1CN1CCC(C(=O)NCCC2=CCCCC2)CC1	-4	14	0	?	1.2	?
COc1ccccc1C1/C(=C(/O)c2ccccc2)C(=O)C(=O)N1CC(C)O (centres undefined)	42*	6	-3	-3	1	17
Cc1[nH]n(C(C)(C)C)c(=O)c1Sc1ccc(Cl)cc1	2	6	5	-3	1.1	-2
Cc1c(C(=O)Nc2ccc3c(c2)OCO3)sc2nc(-c3ccccc3)cn12	6	3	11	-3	1.2	20
CC1CCN(c2nc(-c3ccccc3)c(C#N)c(=O)[nH]2)CC1	35*	4	1	-5	1.2	-14
CC(=O)NC(Cc1cc(C)ccc1C)C(=O)N1CCN(C(=O)Nc2ccc(C(C)=O)cc2)CC1 (centres undefined)	35*	4	7	1	1.1	-20
COCCCN1C(=O)C(O)=C(C(C)=O)C1c1ccccn1 (centres undefined)	7	12	-3	-2	1	2
SMILES	FPR binder	Prostate diff	FPRL1 ligand	VLA-4 allo ag	Autofluor Jurkat	VLA-4 antagonist
CCOC(=O)N1CCC(NC(=O)c2cc3c(C)nc4ccccc4c3o2)CC1	40*	4	28	-2	1	-25
CCOc1cc(C2NC(=O)N(C)C(C)=C2C(=O)OC)cc(Br)c1O (centres undefined)	-6	10	-12	?	4.3*	?
CCOC(=O)N1CCC(NC(=O)c2ccc(CNS(=O)(=O)c3ccc(F)cc3)cc2)CC1	-3	8	9	-1	1.1	15
CCOc1ccc(NC(=O)c2oc3ccccc3c2NC(=O)C(C)C)cc1	-4	16	-3	?	2.5*	?
Cc1ccc2nc(NC3=NCN(Cc4ccco4)CN3)nc(C)c2c1	-10	4	1	?	3.5*	?
CCOC(=O)N1CCN(c2cc(NCCC(=O)O)c3c4c(onc24)-c2ccccc2C3=O)CC1	32*	0	61*	?	4.6*	?
CCOC(=O)CSc1nc2ccccc2n1CC(=O)N1CCN(c2ccccc2)CC1	1	12	12	-4	1.1	1
COc1ccc(-c2cc(N)n(S(=O)(=O)c3c(F)c(F)c(F)c(F)c3F)n2)cc1OC	-4	2	-6	4	1	6
COc1ccccc1Oc1c(C)oc2cc(OC(=O)c3ccco3)ccc2c1=O	93*	.	0	.	.	.
COc1cccc(C2C=C(c3cccs3)Nc3ncnn32)c1OC (centres undefined)	4	10	-4	-1	1.1	17
COc1ccccc1N1CCN(CC(O)c2ccc3cc[nH]c3c2)CC1 (centres undefined)	-2	3	-2	0	1.1	-1
COc1ccc2ccccc2c1C1CC(=O)N2CN(Cc3ccco3)CSC2=C1C#N (centres undefined)	1	5	-3	?	1.2	?
COc1ccc(CN(C(=O)c2ccccc2OC)C2CCS(=O)(=O)C2)cc1 (centres undefined)	51*	19	51*	-2	1	-28
COc1ccc(N2CCN(c3nc4c(c(=O)[nH]c(=O)n4C)n3CCCc3ccccc3)CC2)cc1	3	5	1	2	1	-20
CC(=O)c1c(C)[nH]c(C(=O)N2CCc3ccccc3C2)c1C	-7	13	-2	1	1	60*
Cc1ccc(C)c(C(=O)N(Cc2nc(-c3ccc(Cl)cc3)no2)C(C)C)c1	-6	16	-8	-4	1.1	17
Cc1cccc2cc(C#N)c(SCCN3CCCCC3)nc12	2	40*	-3	6	1.3	-6
COc1cc(C2C(C(=O)c3cccs3)=C(O)C(=O)N2Cc2ccco2)cc(OC)c1OC (centres undefined)	83*	.	27	.	.	.
CCOC(=O)Cc1cc(=O)n2[nH]c(C)c(-c3ccccc3)c2n1	51*	.	26	.	.	.
CC(C)Oc1ccc(C2C(C(=O)c3ccco3)=C(O)C(=O)N2Cc2cccnc2)cc1 (centres undefined)	16	.	-2	.	.	.
